# Data from PubChem BioAssay (NCI).
# Compounds without any hit were thinned out: in the full panel of roughly 83,000, 20% have a hit.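 Method: cells in 96-well plates; compound added at one concentration; 48 h incubation; percent growth measured; values under 10 scored active.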 The source made the active and inactive calls.
# Test system: HL-60(TB) leukemia
# Assay: NCI-60 one-dose screen, 48 h (100 = growth as untreated, 0 = no growth, -100 = all killed)
# Conditions: 10 µM unless noted
row,SMILES,growth
1,CCOC(=O)c1c(NC(=O)c2ccc(Cl)cc2)sc2c(CN(C)C)c(O)ccc12,12.5% (inactive)
2,NS(=O)(=O)Oc1ccc(-c2sc3cc(O)ccc3c2C(=O)c2ccc(OCCN3CCCCC3)cc2)cc1,47.7% (inactive)
3,Nc1c2c(c(O)c3c1=C(CO)C=N3)=NCCS2,-33.7% (active)
4,COc1ccc2nc3cc(Cl)ccc3c(Nc3cc(CN4CCCC4)c(O)c(CN4CCCC4)c3)c2n1,-20.4% (active)
5,CCN1C(=O)N(CC)C2C1NN=c1s/c(=C\c3cccc(F)c3)c(=O)n12 (stereo not given),-16.9% (active)
6,CC(=O)N1CCN(CCNC(=O)n2cc(-c3ccncc3)c(-c3cc(O)cc(Cl)c3)n2)CC1,59.9% (inactive)
7,Cc1ccc(C)c2c1C(O)(C#Cc1ccccc1)c1ccccc1C2(O)C#Cc1ccccc1 (stereo not given),35.6% (inactive)
8,O=C(O)C1C[C@](O)(c2ccc(F)cc2)[C@@H](c2ccc(F)cc2)O1 (stereo not given in full),91.6% (inactive)
9,CCOc1ccc(/C=C/C=N/NC(N)=S)cc1,42% (inactive)
10,CN(CC(=O)N(Cc1ccc(C2CCCCC2)cc1)c1ccc(C(=O)NO)cc1)S(=O)(=O)c1c(F)c(F)c(F)c(F)c1F,43.6% (inactive)
11,c1ccc(-c2nnc(Nc3ccc4c(c3)OCCO4)o2)c(NCc2ccncc2)c1,6.43% (active)
12,CC(C)c1ccc(C(=O)Nc2sc3cc(O)ccc3c2C#N)cc1,-6.25% (active)
13,CN(C)c1ccc2[nH]c3c(C(N)=O)cc(=O)c(=O)c=3oc2c1,-2.19% (active)
14,CN1CCN(Cc2ccc(NC(=O)c3cncc(C#Cc4ncc5cnccn45)c3)cc2C(F)(F)F)CC1,24.8% (inactive)
15,CCc1nnc(NC(=O)c2ccoc2COc2ccccc2)s1,19.3% (inactive)
16,COc1cc(C[C@H]2COc3cc(O)cc(O)c3C2=O)ccc1O,-35.5% (active)
17,N#Cc1c(-c2ccc(Cl)cc2)cc(-c2cc(O)ccc2O)nc1N,68.2% (inactive)
18,C=CCn1c(C)nc2ccc(Nc3nc(Nc4ccc5nc(C)n(CC=C)c5c4)c4ccccc4n3)cc21,-63.2% (active)
19,CC(C(=O)O)n1c(O)c(C=Nc2cccnc2)sc1=S (stereo not given),82.3% (inactive)
20,CCN(CC)CCS(=O)(=O)CCNc1ccnc2cc(Cl)ccc12,-22.5% (active)

row,SMILES,growth
1,CCO/C=N/C1=C(C#N)C(c2ccc(Cl)cc2)c2sc3c(F)cccc3c2O1 (stereo not given),56.2% (inactive)
2,C=C1C(=O)O[C@H]2[C@H]1CC/C(CNC(=O)CCc1ccc(OC)cc1)=C\CC[C@@]1(C)O[C@@H]21,3.96% (active)
3,COc1ccccc1OCC(O)CO (stereo not given),74.1% (inactive)
4,Cc1nc2scc(-c3ccccc3)n2c(=O)c1CCO,112% (inactive)
5,NC(=O)NNC(=O)c1ccccc1,103% (inactive)
6,Cc1cc(Cl)ccc1Nc1nc(C(F)(F)F)ccc1C(=O)N/N=C/c1ccc(N(C)C)cc1,12.4% (inactive)
7,O=C1CS/C(=N\Nc2cc(=O)[nH]c3ccccc23)N1c1ccccc1,96.2% (inactive)
8,Cc1ccccc1SSc1ccccc1C,99.6% (inactive)
9,O=C(Nc1ccccn1)[C@H](O)[C@@H](O)C(=O)N1CCOCC1,116% (inactive)
10,CCCCc1n(Cc2ccc3ccccc3c2)c2ccccc2[n+]1Cc1ccc2ccccc2c1,-59.2% (active)
11,Cc1cc(C)on1,76.3% (inactive)
12,CC(=O)Nc1nc2c(s1)CCc1c-2cn(S(=O)(=O)c2ccccc2)c1-c1ccccc1,71% (inactive)
13,CCC1(CC)NC(=O)c2c(c3ccc(Cl)c(Cl)c3n2C)C1C#N (stereo not given),91.3% (inactive)
14,NC(=N\N=C/c1ccc(O)cc1)/C(N)=N\N=C/c1ccc(O)cc1,25.9% (inactive)
15,COc1cccc(C(Cc2ccccc2)Nc2ccccc2)c1OC (stereo not given),96.3% (inactive)
16,COc1ccc2c(c1)C(C)Cc1c(ncnc1-n1cnc3ccccc31)N2C (stereo not given),-5.85% (active)
17,CCc1ccc(Cc2cnc(NC(=O)c3cc(C)oc3C)s2)cc1,-21.3% (active)
18,Nc1nc(-c2ccc(Cl)cc2)nc2c1sc(=S)n2-c1ccccc1,103% (inactive)
19,COc1ccc(-c2nc(-c3cc(OC)cc(OC)c3)[nH]c2-c2ccc(OC)cc2)cc1,30.1% (inactive)
20,CCOC(=O)C/C(=N\Nc1cc(=O)[nH]c2ccc(Cl)cc12)C(=O)OCC,90.6% (inactive)
